# The whole screen tested about 300,000 compounds, of which about 3,200 (1.1%) were called active.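 How the source made its calls: active means inhibition above the campaign mean inhibition plus 3 SD (cut at about 35% in these data); inactive means the rest.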 What follows is part of a selection rich in actives, with near analogues and random picks from the rest.
# Target: Glutathione S-transferase omega-1 (Homo sapiens) (UniProt P78417)
# Experiment: human GSTO1 enzyme inhibition – biochemical, fluorescence polarization, counter-screen for RBBP9 inhibitor project, primary screen (AID 1974);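 further: 0% = GSTO1-1 with DMSO and 100% = wells lacking GSTO1-1 enzyme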
# Settings: recombinant GSTO1, activity-based probe fluorescence polarization; at 5.96 µM; stronger effect = higher value
# Chain of Glutathione S-transferase omega-1 (Homo sapiens) (P78417 whole entry, looked up): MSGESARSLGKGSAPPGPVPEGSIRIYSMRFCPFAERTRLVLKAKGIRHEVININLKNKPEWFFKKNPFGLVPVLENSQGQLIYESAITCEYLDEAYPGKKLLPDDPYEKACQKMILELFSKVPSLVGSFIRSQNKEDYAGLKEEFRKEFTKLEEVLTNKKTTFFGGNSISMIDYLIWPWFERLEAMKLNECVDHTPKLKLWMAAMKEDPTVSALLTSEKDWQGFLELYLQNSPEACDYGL
row,SMILES,inhibition
1,COc1ccc(N2CCN(S(=O)(=O)c3cc4c5c(c3)C(C)C(=O)N5CCC4)CC2)cc1 (stereo not drawn),8.18% (inactive)
2,CCCCN1C(N)=NC[C@@H]1Cc1ccccc1,-4.9% (inactive)
3,O=[N+]([O-])c1ccc(N=Cc2c(O)ccc3ccccc23)cc1,37.5% (active)
4,CC1(C)Cc2ccccc2-c2[nH]c(=S)[nH]c(=O)c21,3.5% (inactive)
5,COc1ccc(-c2csc(Nc3ccc(O)cc3)n2)cc1,44.8% (active)
6,Cc1ccc(NC(=O)CN(C)C(=O)Cn2nnc(-c3ccccc3)n2)cc1,1.43% (inactive)
7,Cc1ccc(SCc2cc(=O)[nH]c(N3CCCCC3)n2)cc1,-1.38% (inactive)
8,O=C(Nc1nc(-c2ccco2)c(-c2ccco2)s1)c1ccco1,28.3% (inactive)
9,COc1ccc(-c2cnc(SCCNC(=O)c3ccc4c(c3)OCO4)[nH]2)cc1,-3.18% (inactive)
10,CCN(CC(=O)Nc1ccccc1C(F)(F)F)C(=O)CSCc1c(C)noc1C,-6.06% (inactive)
11,O=C(Nc1ccc2nc3n(c(=O)c2c1)CCCC3)c1ccc(Cl)nc1,-3.93% (inactive)
12,COc1ccc(COC(=O)NC(C(=O)O)c2ccccc2)cc1 (stereo not drawn),8.98% (inactive)
13,CC(C)(C)n1cnnc1Sc1ccc([N+](=O)[O-])cn1,39.1% (active)
14,CCc1noc(C)c1C(=O)N1CCCSC1=Nc1ccccc1OC,-0.08% (inactive)
15,Cc1nn(CC(=O)Nc2nc3ccccc3s2)c(C)c1[N+](=O)[O-],11.3% (inactive)
16,CN1CCN(/N=C2/C(=O)Nc3ccc([N+](=O)[O-])cc32)CC1,37.1% (active)
17,COc1ccccc1C1C(C#N)=C(N)Oc2c1c(-c1ccccc1)nn2-c1ccccc1 (stereo not drawn),59.1% (active)
18,COc1ccccc1CCCNC(=O)C1CCC(=O)N(CCN2CCOCC2)C1 (stereo not drawn),63.1% (active)
19,CCOC(=O)c1c(-c2ccccc2)oc2cc(Br)c(O)c(C=O)c12,0.6% (inactive)
20,c1coc(-c2nc3nc4ccccc4n3nc2-c2ccco2)c1,47.1% (active)
21,Cc1csc(NC(=O)NC2(C(F)(F)F)Oc3ccccc3O2)n1,28.1% (inactive)
22,COc1ccc(S(=O)(=O)N2CCOCC2)cc1NC(=O)COc1ccccc1,13.6% (inactive)
23,CN(C)C1=NC[C@H](Cc2ccccc2)N1CCc1ccc(F)cc1,0.73% (inactive)
24,COc1ccc(N2CCN(C(=O)CCNC(=O)c3ccc(Br)cc3)CC2)cc1,-8.57% (inactive)

row,SMILES,inhibition
1,O=C(NCCSc1ncc(-c2ccccc2)[nH]1)c1ccco1,5.65% (inactive)
2,CCOCCn1[nH]c2ccccc2c1=O,1.49% (inactive)
3,Cc1ccc(S(=O)(=O)CC(=O)Nc2sc(C)c(C)c2C(N)=O)cc1,0.44% (inactive)
4,O=C(CNC(=O)C1COc2ccccc2O1)N/N=C/c1cc(Br)c(O)c(Br)c1 (stereo not drawn),-6.29% (inactive)
5,O=C(Nc1cc(-c2ccccc2)nn1-c1ccccc1F)c1ccc([N+](=O)[O-])cc1,-3.44% (inactive)
6,O=C(c1cc(C(=O)N2CCN(c3ccc(F)cc3)CC2)cc([N+](=O)[O-])c1)N1CCN(c2ccc(F)cc2)CC1,2.3% (inactive)
7,Cc1onc(-c2c(F)cccc2Cl)c1C(=O)N(C)CC(=O)Nc1cccc(F)c1,6.99% (inactive)
8,CCCC(=O)N1c2ccccc2NC2=C(C(=O)CCC2)C1c1ccc(F)cc1 (stereo not drawn),-0.62% (inactive)
9,Cc1cc(O)c(Sc2ccccc2)c(=O)o1,10.2% (inactive)
10,O=C(CSc1nc(=O)n2ccccc2n1)Nc1ccc2c(c1)OCCO2,3.74% (inactive)
11,Oc1ccc(N=Cc2sc3ccccc3c2Cl)cc1,87.7% (active)
12,Cc1cccc(N2CCN(c3ccc(NC(=O)/C=C\C(=O)O)cc3)CC2)c1,42.2% (active)
13,CC(C)(C)C(=O)OCc1nc(-c2ccc(O)c(O)c2)cs1,37.1% (active)
14,O=C(Cc1cc(=O)[nH][nH]1)N/N=C/c1ccccc1[N+](=O)[O-],49.5% (active)
15,c1ccc(CSc2nnc(-c3ccco3)c(-c3ccco3)n2)cc1,59.8% (active)
16,COc1ccc(N=C(C)c2sc3ccccc3c2O)cc1,3.42% (inactive)
17,O=C(N/N=C/c1c[nH]c2ccccc12)c1cc2ccccc2o1,-5.04% (inactive)
18,Cc1ccc2nc(-c3ccncc3)cc(C(=O)Nc3ccncc3)c2c1,0.09% (inactive)
19,Cc1nn(-c2ccccc2)c2c1C(c1ccc(F)cc1)C(C#N)=C(N)O2 (stereo not drawn),25.3% (inactive)
20,OCC[C@H]1C[C@@H](O)[C@H](O)[C@@]2(OCCc3ccccc32)O1,7.38% (inactive)
21,CCOc1ccc(NC(=O)CSc2nc3c(c(=O)n2-c2ccccc2OC)SCC3)cc1,9.5% (inactive)
22,[O-][n+]1ccc(OCc2ccccc2)cc1,10.9% (inactive)
23,O=C(Nc1ccccc1)O/N=C1\CCCCC1c1ccc([N+](=O)[O-])cc1[N+](=O)[O-] (stereo not drawn),-4.23% (inactive)
24,Cc1ccc(/C=C2\SC(=S)N(CCC(=O)Nc3ccc(O)cc3)C2=O)cc1,-1.64% (inactive)

row,SMILES,inhibition
1,CCOC(=O)c1cnc2nc(SCc3ccccc3Cl)[nH]n2c1=O,-25.6% (inactive)
2,Cc1ccc([C@@H]2CC=C(C(=O)O)[C@H](c3cccc(Cl)c3)N2S(=O)(=O)c2ccc(C)cc2)cc1,-107% (inactive)
3,CC1(OC(=O)CCc2ccccc2)C(=O)C=C2C=C(c3ccc(C#N)cc3)N(CCc3ccccn3)C=C2C1=O (stereo not drawn),27.9% (inactive)
4,COc1ccc(N(C(=O)c2cccnc2)S(=O)(=O)c2ccc(OC)c(OC)c2)cc1,8.53% (inactive)
5,CC1(OC(=O)C2CCCC2)C(=O)C=C2C=C(c3ccc(C#N)cc3)OC=C2C1=O (stereo not drawn),24.5% (inactive)
6,Cn1c(SCC(=O)N/N=C/c2ccc(O)c(O)c2)nc2ccccc21,52% (active)
7,COc1ccc(C)cc1Nc1nc(-c2c(C)[nH]c3ccccc23)cs1,0.17% (inactive)
8,CCOc1ccc(CC(=O)NCCS(=O)(=O)N2CCN(c3ccccc3)CC2)cc1,2.49% (inactive)
9,Cc1cc(C)n2nc(C(=O)OCC(=O)N(CCC#N)c3ccc(F)cc3)nc2n1,7.91% (inactive)
10,COc1ccc(C(CNC(=O)c2ccc(NS(=O)(=O)c3ccc(F)c(C)c3)cc2)N(C)C)cc1 (stereo not drawn),-9.5% (inactive)
11,CC1(C)Cc2ccccc2-c2nc(CN3CCOCC3)[nH]c(=O)c21,-0.05% (inactive)
12,COCC(=O)Nc1c(I)c(C(=O)NCC(O)CO)c(I)c(C(=O)N(C)CC(O)CO)c1I (stereo not drawn),3.24% (inactive)
13,Cc1nn(-c2ccccc2)c(C)c1NC(=O)CCl,82.7% (active)
14,Cc1nc2nc(C)c(CCC(=O)N3CCN(c4ccccc4)CC3)c(C)n2n1,8.27% (inactive)
15,O=C(CCc1[nH]c2ccccc2c1Sc1ccccc1)N(CCO)CCO,3.25% (inactive)
16,CC(C)(C)c1ccc(NC(=O)NCc2ccco2)cc1,3.61% (inactive)
17,CCOC(=O)N1CCC(NC(=O)CCc2ccccc2)CC1,-0.86% (inactive)
18,COc1ccccc1C(=O)NCCC(=O)NN1C(=O)NC2(CCCCC2)C1=O,0.1% (inactive)
19,Cc1cccc(C)c1NC(=O)CSc1ccc([N+](=O)[O-])cn1,5.11% (inactive)
20,O=c1[nH]c(=O)c2nc3ccccc3nc2[nH]1,5.15% (inactive)
21,NC(=O)C1=C[C@@H](c2ccc3c(c2)OCO3)C[C@@H](OCCCCO)O1,14.6% (inactive)
22,COC1=C(N2CCOCC2)C(=O)c2ccccc2C1=O,57.8% (active)
23,C[n+]1ccccc1C1CCCC/C1=N\Nc1ccc([N+](=O)[O-])cc1[N+](=O)[O-] (stereo not drawn),45.5% (active)
24,Nc1c(-c2ccccc2)nnn1Cc1ccccc1,16.3% (inactive)

row,SMILES,inhibition
1,CCN(C(=O)COC(=O)c1sccc1C)c1c(N)n(Cc2ccccc2)c(=O)[nH]c1=O,13.2% (inactive)
2,COC(=O)CCCC1=CC2=C(c3ccccc3)C(=O)C(C)(OC(=O)C3CCCC3)C(=O)C2=CN1c1ccc(OC)cc1 (stereo not drawn),40% (active)
3,COc1ccc(-c2cc(=O)c3c(O)cc(O[C@@H]4O[C@H](CO[C@@H]5O[C@@H](C)[C@H](O)[C@@H](O)[C@H]5O)[C@@H](O)[C@H](O)[C@H]4O)cc3o2)cc1O,6.25% (inactive)
4,O=c1c(/C=N/O)coc2ccc(Cl)cc12,38.5% (active)
5,Cc1[nH][nH]c(=O)c1C(c1ccc(-c2ccc(Cl)cc2)o1)c1c(C)[nH][nH]c1=O,65.6% (active)
6,O=C1NCCn2nc3ccccc3c21,3.49% (inactive)
7,O=C(CCCn1c(SCC(=O)c2ccc(F)cc2)nc2ccccc2c1=O)NCc1ccco1,5.62% (inactive)
8,COc1ccc(C=Nc2cccc3ncccc23)cc1,6.91% (inactive)
9,O=C(CN1CCC(NC(=O)Nc2ccccc2)CC1)Nc1cccc([N+](=O)[O-])c1,5.63% (inactive)
10,CCOc1c(Br)cc(/C=C2\C(=O)N(CCC#N)N=C2C)cc1OC,39.6% (active)
11,O=C(Nc1cccc(F)c1)c1cc(-c2ccco2)nc2ccccc12,-14.9% (inactive)
12,CCCNC(=O)c1onc(CSc2ccc(F)cc2)c1C(=O)NC(C)C,-6.69% (inactive)
13,CCCN1CC=C2C(C#N)=C(N)C(C#N)(C#N)C(c3cc(OC)ccc3OC)C2C1 (stereo not drawn),3.38% (inactive)
14,O=C(c1ccncc1)N1CCN(S(=O)(=O)c2cc(C(F)(F)F)cc(C(F)(F)F)c2)CC1,2.8% (inactive)
15,Cc1ccsc1/C=N/Nc1ccc(Cl)nn1,-1.2% (inactive)
16,CC(=O)C12CC(C)=C(C)CC1CC1C3CCC4=CC(=O)CCC4(C)C3CCC12C (stereo not drawn),0% (inactive)
17,NC(=O)NCCCC(=O)O,6.89% (inactive)
18,CC(C)(C)c1ccc(C(=O)NCc2ccco2)cc1,-7.66% (inactive)
19,Oc1cccc(/C=N/Nc2ccc(Cl)nn2)c1O,73% (active)
20,Cc1c(CC(=O)N2CCN(C(=O)C3COc4ccccc4O3)CC2)c(=O)oc2c(O)c(O)ccc12 (stereo not drawn),45.1% (active)
21,Cc1ccccc1S(=O)(=O)N1[C@@H](c2cccc(Cl)c2)C(C(=O)O)=CC[C@H]1c1ccc(Cl)cc1,-219% (inactive)
